Compounds with a hit are over-represented: about 10% of the library has one in this group of screens.
Six1-Eya2 blk: qHTS Assay for Inhibitors of the Six1/Eya2 Interaction | Homeobox protein SIX1 (Homo sapiens) + Protein phosphatase EYA2 (Homo sapiens), … | activity change, % (test concentration not listed) | 360,000 compounds, 0.56% hits | AlphaScreen GST-Six1/His-Eya2 binding, biochemical; stronger effect = lower value; in the data active = activity change below about -65%; inconclusive = mostly about -30% to -63%
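AlphaScreen with GST-Six1 and His-Eya2 (5X mix: 250 nM and 500 nM), glutathione donor and nickel acceptor beads; buffer 50 mM Tris pH 8.0, 300 mM NaCl, 1 mM TCEP; 1 h at 37 C in the dark.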
G9a inh: qHTS Assay for Inhibitors of Histone Lysine Methyltransferase G9a; Histone-lysine N-methyltransferase EHMT2 (Homo sapiens), Q96KQ7; G9a H3K9 monomethylation, AlphaScreen, 2 h; Potency, µM (titrated, usually from 102 µM), hits mostly inhibitors; 350,000 compounds, 8.8% hits; note: nearly all actives have a fitted effect of over 75% in size
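Chemiluminescent proximity detection of H3K9 monomethylation, read after 10 min bead incubation in the dark. Reaction: 20 nM G9a, 500 nM biotin-H3K9 peptide, 20 uM SAM cofactor, 2 h, room temperature, following 15 min enzyme-compound preincubation.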
HP1b binding inh: HTS for Inhibitors of HP1-beta Chromodomain Interactions with Methylated Histone Tails; Chromobox protein homolog 1 (Homo sapiens), P83916; AlphaScreen HP1-beta / biotin-H3K9me3 peptide binding; Potency, µM (doses to about 114 µM), actives largely listed as inhibitors; 390,000 compounds, 0.56% hits; note: nearly all actives have a fitted effect of over 70% in size
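Compound inhibition of the preformed complex between 50 nM HP1-beta and 50 nM biotinylated H3K9me3 peptide was read by AlphaScreen. Buffer was PBS pH 7.4 with 0.01% Tween-20. Incubations ran 30 min at room temperature, with 10 ug/mL donor/acceptor beads.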
CtBP-E1A blk: qHTS Assay for Inhibitors of the CtBP/E1A Interaction; 340,000 compounds, 0.49% hits; activity change, % (no concentration beside the values); AlphaScreen GST-E1A/His-CtBP binding, 1536-well; stronger effect = lower value; in the data active = activity change below about -65%; inconclusive = mostly about -30% to -63%
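In 5 uL wells, 23 nL compound meets equimolar GST-E1A and His-CtBP (5X stock 125 nM each) for 2 h, 37 °C. Beads (5X, 50 ug/mL) then 1 h, 37 °C, dark.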
BAZ2B block: qHTS Assay for Inhibitors of BAZ2B. AlphaScreen BAZ2B-H3K14Ac peptide displacement. Potency, µM (doses to about 114 µM), actives largely listed as inhibitors. 360,000 compounds, 4.4% hits; note: nearly all actives have a fitted effect of over 60% in size
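AlphaScreen luminescence quantifies BAZ2B engagement of H3K14Ac peptide; the protein and biotinylated peptide are both at 50 nM final, buffer PBS pH 7.4 with 0.01% Tween-20, all steps at room temperature.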
JMJD2A Tudor inh: qHTS Assay for Inhibitors of JMJD2A-Tudor Domain; Potency, µM (top dose mostly 114 µM), most hits filed as inhibitors; AID 504339, 2011; Lysine-specific demethylase 4A (Homo sapiens), O75164; AlphaScreen JMJD2A-Tudor / H3K4me3 peptide binding; 390,000 compounds, 4.4% hits; note: nearly all actives have a fitted effect of over 50% in size
Of the large screens only hits and unclear results are named; the others gave an inactive call. Unless noted, calls come from the whole dose curve; as a rule, active = well fitted inhibition curve with a large enough effect; inconclusive = small, poorly fitted or top-dose-only effect; inactive = no such curve, though single readings can be large or run the other way.

Cc1ccc(NC(=O)C2CCN(S(=O)(=O)c3c(C)nn(C)c3C)CC2)c(Cl)c1	none
COC(=O)c1ccc(CSc2nc3c([nH]c4ccccc43)c(=O)n2-c2cc(C)cc(C)c2)o1	none (no result: Six1-Eya2 blk, CtBP-E1A blk)
CC1CCN(c2oc(-c3ccc(COc4ccc(Cl)cc4)o3)nc2C#N)CC1	G9a inh inconclusive, BAZ2B block inconclusive, JMJD2A Tudor inh inconclusive (no result: Six1-Eya2 blk, CtBP-E1A blk)
CCOc1ccccc1NC(=O)c1nc(S(=O)(=O)Cc2ccccc2)ncc1Cl	G9a inh 40µM (no result: CtBP-E1A blk)
O=C(NC(=S)N1CCCc2ccccc21)c1ccc(Br)cc1	G9a inh 45µM, JMJD2A Tudor inh inconclusive
CCCCn1nnc(NC(=O)Cc2ccc(Cl)cc2)n1	none
COc1ccc(C(=O)Nc2ccnn2C2CCN(Cc3ccccn3)CC2)cc1	G9a inh 50µM
COC(=O)c1ccc(Cn2nc(C(F)(F)F)cc2C)cc1	none
O=[N+]([O-])c1cc2c(c(CSc3nnc(Nc4ccccc4)s3)c1)OCOC2	G9a inh 3.55µM
c1cc2c(cc1OCCNC1CCCC1)CCC2	G9a inh 22.4µM, BAZ2B block 56.2µM (no result: Six1-Eya2 blk, HP1b binding inh, CtBP-E1A blk, JMJD2A Tudor inh)
CCc1ccc(/C(C)=N/NC(=O)CNC(=O)/C=C/c2ccccc2OC)cc1	none
COc1cccc2cc(C(=O)C3=C(O)C(=O)N(CCN4CCOCC4)C3c3ccc(Cl)cc3)oc12 (stereo unspecified)	none (no result: G9a inh)
COc1cc(/C=C(\NC(C)=O)C(=O)N2CCCCC2)ccc1OC(C)=O	G9a inh inconclusive
COc1cc(OC)c(-c2nn3c(-c4ccco4)nnc3s2)cc1OC	Six1-Eya2 blk inconclusive, G9a inh 45µM, CtBP-E1A blk inconclusive
Cc1cc(Cl)ccc1OCC(=O)NCC(c1cccs1)N1CCOCC1 (stereo unspecified)	none
COc1cccc(C2C(C#N)=C(N)SC(c3ccccc3)C2[N+](=O)[O-])c1 (stereo unspecified)	G9a inh inconclusive, BAZ2B block 50µM, JMJD2A Tudor inh inconclusive (no result: CtBP-E1A blk)
CCOc1ccc(Br)cc1C1C(C(=O)OC)=C(N)Oc2cc(N(C)C)ccc21 (stereo unspecified)	G9a inh inconclusive, HP1b binding inh inconclusive, BAZ2B block inconclusive, JMJD2A Tudor inh 50µM
COc1ccc(N2CC(C)Cn3c2nc2c3c(=O)n(Cc3ccc(C)cc3)c(=O)n2C)c(OC)c1 (stereo unspecified)	G9a inh 35.5µM, JMJD2A Tudor inh inconclusive (no result: BAZ2B block)
CC(=O)N1CCN(C(=O)C(Cc2ccccc2)NC(=O)c2ccccc2)CC1 (stereo unspecified)	none (no result: CtBP-E1A blk)
CCN(CC)c1ccc(NS(=O)(=O)c2ccc(-c3coc(C)n3)cc2)c(C)c1	G9a inh 11µM, HP1b binding inh inconclusive, BAZ2B block 13µM, JMJD2A Tudor inh 25µM (no result: Six1-Eya2 blk, CtBP-E1A blk)
O=C1c2oc3ccccc3c(=O)c2C(c2ccc(O)cc2)N1Cc1ccc2c(c1)OCO2 (stereo unspecified)	none (no result: Six1-Eya2 blk, CtBP-E1A blk)
O=C(NCCCN1CCCC1)c1ccc(CS(=O)(=O)c2ccc(Br)cc2)o1	G9a inh 56µM
CCSc1nnc(NC(=O)C2Cc3ccccc3CN2C(=O)c2ccco2)s1 (stereo unspecified)	G9a inh inconclusive, BAZ2B block inconclusive, JMJD2A Tudor inh 79.4µM
CCOC(=O)c1cnc2ccccc2c1Nc1cccc(OC)c1	none (no result: Six1-Eya2 blk, CtBP-E1A blk)
CCCOc1ccc(C2/C(=C(/O)c3ccc(F)cc3)C(=O)C(=O)N2CCCN(C)C)cc1 (stereo unspecified)	G9a inh 40µM
Cc1ccc(C)c(S(=O)(=O)c2nnn3c2nc(NCc2ccc4c(c2)OCO4)c2sccc23)c1	none (no result: Six1-Eya2 blk, CtBP-E1A blk)
CCN(CC)C1=CC2=CC(=C(C#N)C#N)CCC2CC1 (stereo unspecified)	none
Cn1c(SCc2ccccc2)nnc1-c1cccs1	none
CC(C)CC(N)c1csc(NC(=O)c2cc(C(C)(C)C)nn2Cc2ccccc2)n1 (stereo unspecified)	none (no result: G9a inh, HP1b binding inh, BAZ2B block, JMJD2A Tudor inh)
CC(C)N(C(=O)[C@H]1C[C@H](CC(=O)NCCc2ccccn2)C(=O)N2CCc3c([nH]c4cc(-c5ccco5)ccc34)[C@]12C)C(C)C	JMJD2A Tudor inh 56µM (no result: G9a inh, BAZ2B block)
